In PubChem BioAssay (NCATS) one finds Potency data, which are given here for 38 compounds.

The structures appear in SMILES notation. Records with an inconclusive call do not appear. Where a call stands in place of a potency, no number is given. The source made the active and inactive calls. Calls come from the whole dose curve; as a rule, active = well fitted curve in the direction sought with a large enough effect; inconclusive = small, poorly fitted or top-dose-only effect, or another doubt; inactive = no such curve, though single readings can be large; an effect the other way counts as inactive or inconclusive.

Chain of Metallo-beta-lactamase type 2 (Klebsiella pneumoniae) (C7C422 whole entry, looked up): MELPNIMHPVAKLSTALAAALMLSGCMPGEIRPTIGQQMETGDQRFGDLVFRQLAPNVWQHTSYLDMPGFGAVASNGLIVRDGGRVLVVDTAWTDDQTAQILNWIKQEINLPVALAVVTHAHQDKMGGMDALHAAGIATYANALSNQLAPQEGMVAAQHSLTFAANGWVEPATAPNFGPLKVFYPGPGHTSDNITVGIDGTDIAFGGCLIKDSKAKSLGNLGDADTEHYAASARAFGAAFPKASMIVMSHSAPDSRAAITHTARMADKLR

One test has as its target Metallo-beta-lactamase type 2 (Klebsiella pneumoniae) (UniProt C7C422). Description: qHTS to identify inhibitors of the New Delhi Metallo-beta-lactamase (NDM): assay validation screen against the NCATS LOPAC Collection (AID 1794843).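 Note: nitrocefin turnover by NDM-1 measured as 485 nm absorbance at plateau.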 To be noted: NDM-1 enzyme, nitrocefin hydrolysis, absorbance 485 nm; series mostly up to 38.4 µM. In short, it runs like this: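 Nitrocefin hydrolysis (50 uM substrate stock) by NDM-1, 2 nM final, was followed by 485 nm absorbance after compound preincubation; buffer was 50 mM HEPES pH 7.0, 1 uM ZnSO4, 0.01% Tween20.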
Turning to `CN(C)CCC(c1ccc(Br)cc1)c1ccccn1` (stereo unspecified), the Potency result was “inactive”.

Turning to `C=C1C(=O)O[C@@H]2[C@H]3O[C@]3(C)CCC=C(C)CC[C@@H]12`, the Potency result was “inactive”.

`O=C(O)c1ccccc1Nc1ccccc1`: the Potency result was “inactive”.

As for `COc1ccc(NC(=O)c2ccc(-c3ccc(-c4noc(C)n4)cc3C)cc2)cc1N1CCN(C)CC1`, the Potency entry is “inactive”. Same read-out and setting: in the case of `CNc1ncnc2c1ncn2[C@H]1C[C@H](OP(=O)(O)O)[C@@H](COP(=O)(O)O)O1` it was “inactive”; in that of `COC(=O)[C@H](NC(=O)c1cc(-c2ccccc2)nc2ccccc12)c1ccccc1`, “inactive”. In the case of `[Li+]`, the Potency result was “inactive”. Regarding `Oc1cc2c(cc1O)C(c1ccccc1)CNCC2` (stereo unspecified), the Potency entry is “inactive”.

Take `O=C(O)C1CCCNC1` (stereo unspecified): the Potency result is “inactive”.

Consider `Nn1nnc2ccccc21`, for which the Potency entry was “inactive”. The same measure, in the same setting: in the case of `O=C(O)[C@H]1NCCC[C@H]1C(=O)O` it was “inactive”; in that of `C[C@H](O)C(=O)C1=Nc2c(nc(N)[nH]c2=O)NC1`, “inactive”; in that of `CCCCCCC/C=C\CCCCCCCCC(=O)O`, “inactive”. For `O=C(O)Cc1c[nH]c2ccc(O)cc12`, the Potency result is “inactive”. Same read-out and setting: the result for `CC(=O)C(C)=O` reads “inactive”; that for `O=[N+]([O-])c1cccc2cn[nH]c12`, “inactive”; that for `O=C(O)C1CCNCC1`, “inactive”. Still for that read-out and setting: in the case of `Nc1ccc(CCNc2ncnc3c2ncn3C2OC(CO)C(O)C2O)cc1` (stereo unspecified) it was “inactive”; in that of `NOCC(=O)O`, “inactive”.

As to `CN1CC(O)C(O)C(O)C1CO` (stereo unspecified), the Potency result was “inactive”. On the same count and under the same terms, in the case of `NC1(C(=O)O)CCCCC1` it was “inactive”; in that of `CC1CNCCN1S(=O)(=O)c1cccc2cnccc12` (stereo unspecified), “inactive”. The same measure, in the same setting: in the case of `CC(=O)O[C@H]1CC2(C)[C@@H](C[C@@H](O)[C@H]3[C@@]4(C)CC[C@@H](O)[C@@H](C)[C@@H]4CC[C@@]32C)C1=C(CCC=C(C)C)C(=O)O` (stereo partly specified) it was “inactive”.

Another test deals with Glutathione peroxidase 1 (Homo sapiens) (UniProt P07203). Description: Primary qHTS Assay for Inhibitors of Recombinant Selenoprotein Glutathione Peroxidase 1 (GPX1) (AID 1845191). Note: nearly all actives have a fitted effect of over 65% in size. To be noted: recombinant GPX1, GR-coupled NADPH fluorescence, 15 min; series mostly up to 48.8 µM. In short, it runs like this: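 GR-coupled readout: NADPH consumption tracked by fluorescence, ex 340/em 450 nm, at t=0 and after 15 min at RT. Final mix 10 nM GPX1, 1 mM GSH, 0.5 mM CHP, 0.5 mM NADPH, 100 nM GR, 0.01% BSA, following 30 min enzyme–compound preincubation.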
Chain of Glutathione peroxidase 1 (Homo sapiens) (P07203 whole entry, looked up): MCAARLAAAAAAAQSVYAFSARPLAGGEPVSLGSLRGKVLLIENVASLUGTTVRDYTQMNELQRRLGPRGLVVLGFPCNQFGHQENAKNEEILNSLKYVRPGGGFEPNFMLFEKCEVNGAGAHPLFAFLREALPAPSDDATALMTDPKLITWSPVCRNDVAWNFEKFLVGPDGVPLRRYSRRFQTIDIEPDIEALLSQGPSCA
On to `CN(C)CCC(c1ccc(Br)cc1)c1ccccn1` (stereo unspecified), for which the Potency result was “inactive”. `CC(C)NC[C@H](O)COc1cccc2ccccc12`: the Potency entry was “inactive”. `C=C1C(=O)O[C@@H]2[C@H]3O[C@]3(C)CCC=C(C)CC[C@@H]12`: the Potency entry was “inactive”.

As for `O=c1cc(-c2ccccc2)[nH]c2nc(Cl)ccc12`, the Potency entry was “inactive”. For `CN[C@H](CC(=O)O)C(=O)O`, the Potency result is “inactive”.

On to `C=CC1(C)CC(=O)C2(O)C(C)(O1)C(OC(C)=O)C(O)C1C(C)(C)CCC(O)C12C` (stereo unspecified), for which the Potency result was “inactive”.

As to `COc1ccccc1N1CCN(CCN(C(=O)c2ccc(F)cc2)c2ccccn2)CC1`, the Potency entry was “inactive”. Still for that read-out and setting: the result for `O=C(O)c1ccccc1Nc1ccccc1` reads “inactive”; that for `COc1ccc(NC(=O)c2ccc(-c3ccc(-c4noc(C)n4)cc3C)cc2)cc1N1CCN(C)CC1`, “inactive”.

In the case of `CNc1ncnc2c1ncn2[C@H]1C[C@H](OP(=O)(O)O)[C@@H](COP(=O)(O)O)O1`, the Potency entry was “inactive”. The same measure, in the same setting: the result for `COC(=O)[C@H](NC(=O)c1cc(-c2ccccc2)nc2ccccc12)c1ccccc1` reads “inactive”; that for `O=C1OC(=O)C2C3CCC(O3)C12` (stereo unspecified), “inactive”.

Consider `[Li+]`, for which the Potency entry is “inactive”. The same measure, in the same setting: the result for `CC(=O)/C(C)=N/O` reads “inactive”; that for `N[C@@H](CCC(=O)N[C@H](CSN=O)C(=O)NCC(=O)O)C(=O)O`, “inactive”; that for `Oc1cc2c(cc1O)C(c1ccccc1)CNCC2` (stereo unspecified), “inactive”.

With `CSc1nc(N)c2ncn([C@@H]3O[C@H](COP(=O)(O)OP(=O)(O)O)C(O)[C@H]3O)c2n1` (stereo partly specified), the Potency result was “inactive”. `O=C(O)C1CCCNC1` (stereo unspecified): the Potency entry was “inactive”. Same read-out and setting: the result for `Cc1ccccc1/C=C/C1=NCCN1` reads “inactive”; that for `O=c1[nH]c(=S)[nH]c(-c2ccccc2)c1Cc1c(O)ccc2ccccc12`, “inactive”. On the same count and under the same terms, in the case of `O=C(O)/C=C/c1cnc[nH]1` it was “inactive”; in that of `Nn1nnc2ccccc21`, “inactive”; in that of `O=C(O)[C@H]1NCCC[C@H]1C(=O)O`, “inactive”. The same measure, in the same setting: in the case of `C[C@H](O)C(=O)C1=Nc2c(nc(N)[nH]c2=O)NC1` it was “inactive”; in that of `CCCCCCC/C=C\CCCCCCCCC(=O)O`, “inactive”; in that of `O=C(O)Cc1c[nH]c2ccc(O)cc12`, “inactive”. In the case of `O=C(N[C@@H](Cc1ccccc1)C(=O)CCl)OCc1ccccc1`, the Potency entry is “inactive”. Take `CC(=O)C(C)=O`: the Potency result is “inactive”.

Consider `O=[N+]([O-])c1cccc2cn[nH]c12`, for which the Potency result was “inactive”.

As for `O=C(O)C1CCNCC1`, the Potency entry was “inactive”. On the same count and under the same terms, the result for `N=C(N)c1ccc(OCCCCCOc2ccc(C(=N)N)cc2)cc1` (tested in a mixture with another compound) reads “inactive”; that for `Nc1ccc(CCNc2ncnc3c2ncn3C2OC(CO)C(O)C2O)cc1` (stereo unspecified), “inactive”; that for `NOCC(=O)O`, “inactive”. On the same count and under the same terms, in the case of `CN1CC(O)C(O)C(O)C1CO` (stereo unspecified) it was “inactive”.

In the case of `NC1(C(=O)O)CCCCC1`, the Potency entry was “inactive”. Still for that read-out and setting: the result for `CC1CNCCN1S(=O)(=O)c1cccc2cnccc12` (stereo unspecified) reads “inactive”; that for `CC(=O)O[C@H]1CC2(C)[C@@H](C[C@@H](O)[C@H]3[C@@]4(C)CC[C@@H](O)[C@@H](C)[C@@H]4CC[C@@]32C)C1=C(CCC=C(C)C)C(=O)O` (stereo partly specified), “inactive”. As to `CC(N)(Cc1ccc(O)c(O)c1)C(=O)O` (stereo unspecified), the Potency entry is “inactive”.
